The values that follow come from PubChem BioAssay (NCI).

The structures appear in SMILES notation. “And” between values parts separate entries of the source, which are not always exact repeats. Equal values may be shown once. Compounds without any hit were thinned out: in the full panel of roughly 79,000, 15% have a hit. More than one record can exist for a structure, and the calls need not agree. The source made the active and inactive calls. No stated cut-off is given here; in the data, active means growth inhibition above about 70%; inactive means the rest.

The first assay in a line: NCI Yeast Anticancer Drug Screen. Data for the cln2 rad14 strain (AID 165).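 Further: 0% = growth equal to vehicle treated cultures.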 Conditions: S. cerevisiae cln2 rad14 strain, at 5.0 µM (retest, dose inferred, filed as 0.5), stronger effect = higher value. In outline:
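Each compound was tested on cln2 rad14 yeast. Inhibition of growth was calculated against vehicle-exposed controls.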
As for `Cc1cc(C)c(O)c(C)c1.[Hg]`, the growth inhibition is 99% (active).

As for `CC(O)C(=O)O.CC(O)C(=O)O.[Ni]` (stereo not drawn), the growth inhibition is -5% (inactive).

For the molecule `CC(=O)OC1C(=O)OCC23CCC4(C)OC4C2OC2CC(OC(=O)/C=C/C=C/C(=O)OCCC1C)C3(C)C21CO1` (stereo not drawn), the growth inhibition is 98% (active).

As to `CN1C(=O)CC[C@@]2(C)C1=CC[C@H]1[C@@H]3CC[C@H](O)[C@@]3(C)CC[C@@H]12`, the growth inhibition is 13% (inactive).

`CC[C@H](C)c1occ2c(O)c(C(=O)O)c(=O)cc-2c1C`: the growth inhibition was 31% (inactive).

Consider `O=[N+]([O-])[O][Tl]([c]1ccccc1)[c]1ccccc1`, for which the growth inhibition is -4% (inactive).

In the case of `CCCC[CH2][Sn]([CH2]CCCC)[CH2]CCCC.CCCC[CH2][Sn]([CH2]CCCC)[CH2]CCCC`, the growth inhibition is 8% (inactive).

As to `Nc1cc(Cl)ccc1C(=O)c1ccccc1Cl`, the growth inhibition was -6% (inactive).

Regarding `CC(Br)CN1CCOCC1` (stereo not drawn), the growth inhibition was 14% (inactive).

On to `C(CCC[Te][Te]CCCCCCOC1CCCCO1)CCOC1CCCCO1` (stereo not drawn), for which the growth inhibition is 3% (inactive).

`CN1CN(c2ccccc2)C2(CCN(C3Nc4ccccc4O3)CC2)C1=O` (stereo not drawn): the growth inhibition was 31% (inactive).

For `[CH3][Sn]([CH3])([Cl])[c]1cc[c]([Sn]([CH3])([CH3])[Cl])cc1`, the growth inhibition was 11% (inactive).

As to `O=[C-]CCCCCC[C-]=O.[C-]#[O+].[C-]#[O+].[C-]#[O+].[C-]#[O+].[Fe+6].[Fe+6].[c-]1[c-][c-][cH-][c-]1.[c-]1[c-][c-][cH-][c-]1`, the growth inhibition is 1% (inactive).

Turning to `CCOC(=O)NC(=S)[S][Sb]([S]C(=S)NC(=O)OCC)[S]c1nc2ccc(N=Nc3ccc(NS(=O)(=O)c4ccc(NC(=O)C(N5CC5)(N5CC5)N5CC5)cc4)cc3)cc2s1`, the growth inhibition is 16% (inactive).

For `CCC[N+](CCC)(CCC)CCC.N#CN=C([SH2+])[SH2+].N#CN=C([SH2+])[SH2+].[Pt+2]`, the growth inhibition is -6% (inactive).

As for `CCCCCCCC/C=C\CCCCCCCCN1CC(C(=O)[O][Pb]([CH2]C)([CH2]C)[CH2]C)CC1=O` (stereo not drawn), the growth inhibition is 5% (inactive).

In the case of `O=c1[nH]cc(Cn2cnc3ncccc3c2=O)c(=O)[nH]1`, the growth inhibition was -3% (inactive).

As to `CC(C)(C)C1=CC(=C/C=C/c2cc(C(C)(C)C)[o+]c(C(C)(C)C)c2)C=C(C(C)(C)C)O1`, the growth inhibition was 99% (active).

With `S=C(S)N1CCCCC1`, the growth inhibition is 76% (active) and 3% (inactive).

Consider `CN[C@H]1C[C@@H]2O[C@@](C)([C@H]1OC)n1c3ccccc3c3c4c(c5c6ccccc6n2c5c31)C(=O)NC4`, for which the growth inhibition is 96% (active).

In the case of `CC(C)(C)OOC(=O)c1ccccc1`, the growth inhibition was 14% (inactive).

Consider `ClCCN(CCCl)CCN1c2ccccc2Sc2ccc3ccccc3c21`, for which the growth inhibition is -7% (inactive).

With `CCOC(=O)c1ccccc1N`, the growth inhibition was 2% (inactive).

On to `Cn1cnc(C(=N)[Se])c1N`, for which the growth inhibition was 2% (inactive).

As to `Cc1ccc(NP(=O)(Oc2ccccc2)N(CCCl)CCCl)cc1` (stereo not drawn), the growth inhibition is 30% (inactive).

`CCOC(=O)C1=C(C)NC(=O)NC1c1ccc(N(CCCl)CCCl)cc1Cl` (stereo not drawn): the growth inhibition was -8% (inactive).

For the molecule `ClC(C[n+]1ccccc1)c1ccccc1` (stereo not drawn), the growth inhibition is 4% (inactive).

Consider `CCCCCCCC1(c2ccc(N)cc2)CCC(=O)NC1=O` (stereo not drawn), for which the growth inhibition is -8% (inactive).

With `COC(=O)C(CCCN=C(N)N[N+](=O)[O-])NC(=O)c1ccc2c(c1O)C(=O)c1ccccc1C2=O` (stereo not drawn), the growth inhibition was -4% (inactive).

Regarding `Cc1cc(N(CCCl)CCCl)ccc1CN1CCCN(Cc2ccc(N(CCCl)CCCl)cc2C)C1c1ccc(N(CCCl)CCCl)cc1C`, the growth inhibition is 1% (inactive).

Consider `c1ccc([CH2][Pb]([c]2ccccc2)([c]2ccccc2)[c]2ccccc2)cc1`, for which the growth inhibition is 95% (active).

For `C[CH2][Sn][CH2]C.c1cc[c]([Ge]([c]2ccccc2)[c]2ccccc2)cc1.c1cc[c]([Sn]([c]2ccccc2)[c]2ccccc2)cc1`, the growth inhibition was 98% (active).

Take `CCC1(C2=CCCCC2)C(=O)NC(=S)NC1=O`: the growth inhibition is -14% (inactive).

Take `N#CC(=C=N)N=C(F)C(C#N)=C(C#N)C#N`: the growth inhibition was 7% (inactive).

Consider `N#C[SH2+].N#C[SH2+].N#C[SH2+].N#C[SH2+].[Cu+2].c1ccc(C[P+](c2ccccc2)(c2ccccc2)c2ccccc2)cc1`, for which the growth inhibition is -8% (inactive).

`CC#N.FC(F)(F)C#CC(F)(F)F.FC(F)(F)C#CC(F)(F)F.FC(F)(F)C#CC(F)(F)F.[W]`: the growth inhibition was 85% (active).

For the molecule `CC(C)c1cccc(C(C)C)c1NC(=O)C(=O)CC(=O)CC(c1ccccc1)c1c(O)c2ccccc2oc1=O` (stereo not drawn), the growth inhibition was -2% (inactive).

Consider `CCN(CCCl)c1ccc(/C=C/C2=[N+](C)c3ccccc3C2(C)C)c(C)c1`, for which the growth inhibition was -4% (inactive).

For `Cc1cc(C)[n+](CCOc2ccc(/C(=C(/Cl)c3ccccc3)c3ccccc3)cc2)c(C)c1`, the growth inhibition is 97% (active).

Staying with this assay, now noted: S. cerevisiae cln2 rad14 strain, at 50.0 µM (retest, dose inferred, filed as 5.0), stronger effect = higher value.
In the case of `Cc1cc(C)c(O)c(C)c1.[Hg]`, the growth inhibition is 99% (active).

In the case of `CC(O)C(=O)O.CC(O)C(=O)O.[Ni]` (stereo not drawn), the growth inhibition was -2% (inactive).

Turning to `CC(=O)OC1C(=O)OCC23CCC4(C)OC4C2OC2CC(OC(=O)/C=C/C=C/C(=O)OCCC1C)C3(C)C21CO1` (stereo not drawn), the growth inhibition was 98% (active).

As to `CN1C(=O)CC[C@@]2(C)C1=CC[C@H]1[C@@H]3CC[C@H](O)[C@@]3(C)CC[C@@H]12`, the growth inhibition was 40% (inactive).

For `CC[C@H](C)c1occ2c(O)c(C(=O)O)c(=O)cc-2c1C`, the growth inhibition was 99% (active).

In the case of `O=[N+]([O-])[O][Tl]([c]1ccccc1)[c]1ccccc1`, the growth inhibition was 57% (inactive).

For the molecule `CCCC[CH2][Sn]([CH2]CCCC)[CH2]CCCC.CCCC[CH2][Sn]([CH2]CCCC)[CH2]CCCC`, the growth inhibition was 99% (active).

In the case of `Nc1cc(Cl)ccc1C(=O)c1ccccc1Cl`, the growth inhibition is 98% (active).

Turning to `CC(Br)CN1CCOCC1` (stereo not drawn), the growth inhibition is 66% (inactive).

As to `C(CCC[Te][Te]CCCCCCOC1CCCCO1)CCOC1CCCCO1` (stereo not drawn), the growth inhibition is 29% (inactive).

Take `CN1CN(c2ccccc2)C2(CCN(C3Nc4ccccc4O3)CC2)C1=O` (stereo not drawn): the growth inhibition is 42% (inactive).

In the case of `[CH3][Sn]([CH3])([Cl])[c]1cc[c]([Sn]([CH3])([CH3])[Cl])cc1`, the growth inhibition is 63% (inactive).

For the molecule `O=[C-]CCCCCC[C-]=O.[C-]#[O+].[C-]#[O+].[C-]#[O+].[C-]#[O+].[Fe+6].[Fe+6].[c-]1[c-][c-][cH-][c-]1.[c-]1[c-][c-][cH-][c-]1`, the growth inhibition was 97% (active).

As for `CCOC(=O)NC(=S)[S][Sb]([S]C(=S)NC(=O)OCC)[S]c1nc2ccc(N=Nc3ccc(NS(=O)(=O)c4ccc(NC(=O)C(N5CC5)(N5CC5)N5CC5)cc4)cc3)cc2s1`, the growth inhibition was 98% (active).

`CCC[N+](CCC)(CCC)CCC.N#CN=C([SH2+])[SH2+].N#CN=C([SH2+])[SH2+].[Pt+2]`: the growth inhibition was -7% (inactive).

Regarding `CCCCCCCC/C=C\CCCCCCCCN1CC(C(=O)[O][Pb]([CH2]C)([CH2]C)[CH2]C)CC1=O` (stereo not drawn), the growth inhibition is 66% (inactive).

`O=c1[nH]cc(Cn2cnc3ncccc3c2=O)c(=O)[nH]1`: the growth inhibition is -11% (inactive).

Consider `CC(C)(C)C1=CC(=C/C=C/c2cc(C(C)(C)C)[o+]c(C(C)(C)C)c2)C=C(C(C)(C)C)O1`, for which the growth inhibition was 94% (active).

In the case of `S=C(S)N1CCCCC1`, the growth inhibition was 99% (active) and -48% (inactive).

As for `CN[C@H]1C[C@@H]2O[C@@](C)([C@H]1OC)n1c3ccccc3c3c4c(c5c6ccccc6n2c5c31)C(=O)NC4`, the growth inhibition was 99% (active).

On to `CC(C)(C)OOC(=O)c1ccccc1`, for which the growth inhibition is 99% (active).

Regarding `ClCCN(CCCl)CCN1c2ccccc2Sc2ccc3ccccc3c21`, the growth inhibition was 18% (inactive).

For the molecule `CCOC(=O)c1ccccc1N`, the growth inhibition was -4% (inactive).

In the case of `Cn1cnc(C(=N)[Se])c1N`, the growth inhibition was 15% (inactive).

For the molecule `Cc1ccc(NP(=O)(Oc2ccccc2)N(CCCl)CCCl)cc1` (stereo not drawn), the growth inhibition was 61% (inactive).

Regarding `CCOC(=O)C1=C(C)NC(=O)NC1c1ccc(N(CCCl)CCCl)cc1Cl` (stereo not drawn), the growth inhibition was 74% (active).

`ClC(C[n+]1ccccc1)c1ccccc1` (stereo not drawn): the growth inhibition was 3% (inactive).

In the case of `CCCCCCCC1(c2ccc(N)cc2)CCC(=O)NC1=O` (stereo not drawn), the growth inhibition was 26% (inactive).

On to `COC(=O)C(CCCN=C(N)N[N+](=O)[O-])NC(=O)c1ccc2c(c1O)C(=O)c1ccccc1C2=O` (stereo not drawn), for which the growth inhibition is 3% (inactive).

In the case of `Cc1cc(N(CCCl)CCCl)ccc1CN1CCCN(Cc2ccc(N(CCCl)CCCl)cc2C)C1c1ccc(N(CCCl)CCCl)cc1C`, the growth inhibition was 98% (active).

Consider `c1ccc([CH2][Pb]([c]2ccccc2)([c]2ccccc2)[c]2ccccc2)cc1`, for which the growth inhibition is 95% (active).

Consider `C[CH2][Sn][CH2]C.c1cc[c]([Ge]([c]2ccccc2)[c]2ccccc2)cc1.c1cc[c]([Sn]([c]2ccccc2)[c]2ccccc2)cc1`, for which the growth inhibition is 97% (active).

With `CCC1(C2=CCCCC2)C(=O)NC(=S)NC1=O`, the growth inhibition was 62% (inactive).

`N#CC(=C=N)N=C(F)C(C#N)=C(C#N)C#N`: the growth inhibition was 94% (active).

Take `N#C[SH2+].N#C[SH2+].N#C[SH2+].N#C[SH2+].[Cu+2].c1ccc(C[P+](c2ccccc2)(c2ccccc2)c2ccccc2)cc1`: the growth inhibition is 82% (active).

For the molecule `CC#N.FC(F)(F)C#CC(F)(F)F.FC(F)(F)C#CC(F)(F)F.FC(F)(F)C#CC(F)(F)F.[W]`, the growth inhibition was 99% (active).

In the case of `CC(C)c1cccc(C(C)C)c1NC(=O)C(=O)CC(=O)CC(c1ccccc1)c1c(O)c2ccccc2oc1=O` (stereo not drawn), the growth inhibition was -2% (inactive).

On to `CCN(CCCl)c1ccc(/C=C/C2=[N+](C)c3ccccc3C2(C)C)c(C)c1`, for which the growth inhibition is 97% (active).

With `Cc1cc(C)[n+](CCOc2ccc(/C(=C(/Cl)c3ccccc3)c3ccccc3)cc2)c(C)c1`, the growth inhibition is 97% (active).
